In assay [1] the test system is Saccharomyces cerevisiae BY4741 SeMeCo community. In words: mean cell size (pixel area) (pixels); higher = larger cells. The conditions noted are these: 10 µM; 24 h; SM minimal medium. In a few lines:
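A fluorescent Saccharomyces cerevisiae BY4741 community carrying four plasmids was used, with each plasmid complementing one auxotrophy and bearing a fluorescent marker. An overnight preculture at OD600 = 1.0 was diluted to OD600 = 0.3, and 70 µl went into 384-well plates acoustically predosed with drug (final 10 µM) in SM medium for 24 h. After paraformaldehyde fixation, cells were imaged by automated confocal microscopy and analysed in Harmony, giving the mean cell pixel area per well. Each value is the average of 3 replicates. Same SeMeCo high-content imaging drug screen: Selleck FDA-approved drugs at 10 µM, 24 h in SM medium, 384-well plates, 3 replicates.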

Assay [2] shares this test system. In words: z-score of prototroph abundance vs DMSO median; higher = larger share of this subpopulation than in DMSO controls. To be noted: 10 µM; 24 h; SM minimal medium; subpopulation (auxotrophy): Prototroph. The essentials: (§1)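 Scoring was based on each subpopulation's abundance, expressed as a z-score against the vehicle-well median. A Saccharomyces cerevisiae BY4741 community with four plasmids, each restoring one auxotrophy and encoding a distinct fluorescent protein, was pre-grown overnight to OD600 1.0, diluted to 0.3, and added at 70 µl to 384-well plates acoustically predosed with library drugs (10 µM final). It then grew 24 h in minimal SM medium before paraformaldehyde fixation and automated confocal microscopy, with single-auxotroph fluorescent strains setting thresholds and autofluorescence correction.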

Assay [3] has the same test system. In words: z-score of subpopulation abundance vs DMSO median, subpopulation auxotrophic for M; higher = larger share of this subpopulation than in DMSO controls. To be noted: 10 µM; 24 h; SM minimal medium; subpopulation (auxotrophy): M. The essentials: as §1
The test system is the same in assay [4]. In words: z-score of subpopulation abundance vs DMSO median, subpopulation auxotrophic for L; higher = larger share of this subpopulation than in DMSO controls. The conditions noted are these: 10 µM; 24 h; SM minimal medium; subpopulation (auxotrophy): L. The essentials: as §1
Assay [5] shares this test system. In words: z-score of subpopulation abundance vs DMSO median, subpopulation auxotrophic for U; higher = larger share of this subpopulation than in DMSO controls. The conditions noted are these: 10 µM; 24 h; SM minimal medium; subpopulation (auxotrophy): U. In a few lines: as §1
The test system is the same in assay [6]. In words: z-score of subpopulation abundance vs DMSO median, subpopulation auxotrophic for H; higher = larger share of this subpopulation than in DMSO controls. The conditions noted are these: 10 µM; 24 h; SM minimal medium; subpopulation (auxotrophy): H. In a few lines:
as §1

The test system is the same in assay [7]. In words: z-score of subpopulation abundance vs DMSO median, subpopulation auxotrophic for LU; higher = larger share of this subpopulation than in DMSO controls. The conditions noted are these: 10 µM; 24 h; SM minimal medium; subpopulation (auxotrophy): LU. The essentials: as §1
For assay [8] the test system is unchanged. In words: z-score of subpopulation abundance vs DMSO median, subpopulation auxotrophic for LM; higher = larger share of this subpopulation than in DMSO controls. The conditions noted are these: 10 µM; 24 h; SM minimal medium; subpopulation (auxotrophy): LM. In a few lines:
as §1

For assay [9] the test system is unchanged. In words: z-score of subpopulation abundance vs DMSO median, subpopulation auxotrophic for HM; higher = larger share of this subpopulation than in DMSO controls. The conditions noted are these: 10 µM; 24 h; SM minimal medium; subpopulation (auxotrophy): HM. The essentials:
as §1

Assay [10] shares this test system. In words: z-score of subpopulation abundance vs DMSO median, subpopulation auxotrophic for HU; higher = larger share of this subpopulation than in DMSO controls. The conditions noted are these: 10 µM; 24 h; SM minimal medium; subpopulation (auxotrophy): HU. The essentials: as §1
Assay [11] shares this test system. In words: z-score of subpopulation abundance vs DMSO median, subpopulation auxotrophic for UM; higher = larger share of this subpopulation than in DMSO controls. The conditions noted are these: 10 µM; 24 h; SM minimal medium; subpopulation (auxotrophy): UM. In a few lines:
as §1

For assay [12] the test system is unchanged. In words: z-score of subpopulation abundance vs DMSO median, subpopulation auxotrophic for HL; higher = larger share of this subpopulation than in DMSO controls. The conditions noted are these: 10 µM; 24 h; SM minimal medium; subpopulation (auxotrophy): HL. In a few lines: as §1
Assay [13] has the same test system. In words: z-score of subpopulation abundance vs DMSO median, subpopulation auxotrophic for HLU; higher = larger share of this subpopulation than in DMSO controls. The conditions noted are these: 10 µM; 24 h; SM minimal medium; subpopulation (auxotrophy): HLU. In a few lines: as §1
Assay [14] has the same test system. In words: z-score of subpopulation abundance vs DMSO median, subpopulation auxotrophic for HLM; higher = larger share of this subpopulation than in DMSO controls. The conditions noted are these: 10 µM; 24 h; SM minimal medium; subpopulation (auxotrophy): HLM. The essentials: as §1
Assay [15] shares this test system. In words: z-score of subpopulation abundance vs DMSO median, subpopulation auxotrophic for HUM; higher = larger share of this subpopulation than in DMSO controls. The conditions noted are these: 10 µM; 24 h; SM minimal medium; subpopulation (auxotrophy): HUM. The essentials:
as §1

The test system is the same in assay [16]. In words: z-score of subpopulation abundance vs DMSO median, subpopulation auxotrophic for LUM; higher = larger share of this subpopulation than in DMSO controls. The conditions noted are these: 10 µM; 24 h; SM minimal medium; subpopulation (auxotrophy): LUM. In a few lines:
as §1

The test system is the same in assay [17]. In words: z-score of subpopulation abundance vs DMSO median, subpopulation auxotrophic for HLUM; higher = larger share of this subpopulation than in DMSO controls. The conditions noted are these: 10 µM; 24 h; SM minimal medium; subpopulation (auxotrophy): HLUM. In a few lines: as §1

Where a name gives a salt, the structure may show the parent alone. ± gives the standard deviation of the averaged measurements.

`CCCOc1ccc2c(c1)CC[C@@H]1[C@@H]2CC[C@]2(C)[C@@H](OC)CC[C@@H]12` [Promestriene] yielded a mean cell size in [1] of 12.5 ± 0.26. Also, the “z-score of prototroph abundance” value in [2] is -1.13. For the same molecule, the “z-score of subpopulation abundance” value in assay [3] was 1.08; in [4], 0.77; in assay [5], 0.31; in [6], 0.19; in [7], 0.62; in assay [8], 0.33. Further, the “z-score of subpopulation abundance” value in assay [9] was 0.25; in assay [10], 0.21; in assay [11] it was 1.71; in [12] it was 0.84; in assay [13], 0.6; in assay [14] it was 0.48. The “z-score of subpopulation abundance” value in assay [15] stood at 1.7; in assay [16], 1.34; in [17], 0.24.

Turning to `NC(=O)OCC(COC(N)=O)c1ccccc1` [Felbamate], the mean cell size in [1] was 12.33 ± 0.12. Also, the “z-score of prototroph abundance” value in assay [2] was 1.19. For the same molecule, the “z-score of subpopulation abundance” value in [3] was -0.21; in assay [4], -0.15; in assay [5] it was -0.1; in assay [6], -0.6; in assay [7], -0.71; in assay [8], -1.27. In addition, the “z-score of subpopulation abundance” value in [9] was -1.32; in assay [10], -0.73; in assay [11], -0.58; in assay [12], -0.42; in [13], -1.23; in assay [14], -1.16. The “z-score of subpopulation abundance” value in assay [15] is -0.71; in assay [16] it was -0.77; in assay [17], -0.68.

`Nc1c(Br)cc(Br)cc1CN[C@H]1CC[C@H](O)CC1` [Ambroxol HCl]: the mean cell size in assay [1] worked out at 12.1 ± 0.17. Besides, in assay [2], the “z-score of prototroph abundance” value was found to be 1.21. Besides, the “z-score of subpopulation abundance” value in [3] is -0.93; in assay [4], -1.26; in assay [5] it was -0.79; in [6], -0.09; in assay [7] it was -0.9; in assay [8], -0.43. Besides, the “z-score of subpopulation abundance” value was -1.17 in [9]; -1.1 in assay [10]; -0.8 in assay [11]; -0.86 in assay [12]; -0.39 in [13]; -0.5 in assay [14]. Also, the “z-score of subpopulation abundance” value in assay [15] was -0.94; in assay [16] it was -1.08; in assay [17], -0.43.

In the case of `N=C(N)NC(=O)c1nc(Cl)c(N)nc1N` [Amiloride HCl], in [1], the mean cell size was determined as 12.59 ± 0.11. Further, the “z-score of prototroph abundance” value in assay [2] is -0.41. For the same molecule, the “z-score of subpopulation abundance” value in [3] was 1.46; in [4], 1.94; in assay [5], -1.58; in [6], 0.83; in assay [7], -0.38; in [8] it was 3.94. Further, the “z-score of subpopulation abundance” value was 1.25 in assay [9]; -2.41 in assay [10]; 1.51 in assay [12]; -0.5 in [13]; 3.24 in assay [14]; -1.69 in assay [15]. Besides, the “z-score of subpopulation abundance” value in assay [16] was 0.19; in [17], 0.53.

In the case of `CCC(C)n1ncn(-c2ccc(N3CCN(c4ccc(OCC5COC(Cn6cncn6)(c6ccc(Cl)cc6Cl)O5)cc4)CC3)cc2)c1=O` (configuration not stated) [Itraconazole], the mean cell size in assay [1] turned out to be 11.93 ± 0.1. Further, in [2], the “z-score of prototroph abundance” value is -10.4. The “z-score of subpopulation abundance” value in assay [3] was 0.3; in assay [4], 0.48; in assay [5] it was -0.83; in assay [6], 18.3; in [7], -0.44; in [8], 1.85. Also, the “z-score of subpopulation abundance” value in [9] is 7.45; in assay [10], 7.89; in [11] it was 11.4; in [13], 7.28; in assay [14], 12.5; in assay [15] it was 9.21. In addition, the “z-score of subpopulation abundance” value is 6.18 in [16] and 7.85 in assay [17].

With `C[C@@H](O)[C@H]1C(=O)N2C(C(=O)O)=C(S[C@@H]3CN[C@H](C(=O)Nc4cccc(C(=O)O)c4)C3)[C@H](C)[C@H]12` [Ertapenem sodium], the mean cell size in assay [1] was 11.9 ± 0.17. Besides, the “z-score of prototroph abundance” value in assay [2] came to 0.33. Further, the “z-score of subpopulation abundance” value was 0.04 in [3]; -0.78 in assay [4]; -0.15 in [5]; 0.48 in assay [6]; -0.01 in assay [7]; -0.04 in [8]. In addition, the “z-score of subpopulation abundance” value is -0.22 in assay [9]; -0.53 in [10]; -1.03 in [13]; -0.62 in [14]; 0 in assay [15]; -0.18 in assay [16]. Moreover, the “z-score of subpopulation abundance” value in [17] was -0.21.

`Clc1ccc(CSC(Cn2ccnc2)c2ccc(Cl)cc2Cl)cc1` (configuration not stated) [Sulconazole Nitrate] registered a mean cell size in [1] of 12.1 ± 0.16. For the same molecule, the “z-score of subpopulation abundance” value in assay [3] is -2.96; in assay [4], -0.34; in assay [5] it was 1.17; in assay [7] it was -2.59; in assay [8] it was -2.53; in [9] it was 2.74. Further, the “z-score of subpopulation abundance” value in assay [10] amounted to 14.1; in assay [11], 5.19; in assay [12], 11; in [13], 7.54; in assay [14], 24.7; in assay [15] it was 6.12. Moreover, the “z-score of subpopulation abundance” value in [17] was found to be 10.5.

Source of the values: the supplement of paper PMC8975748.
